# PLK1 PBD inh: blocks phosphopeptide binding to human PLK1 polo-box domain | AID 720504 | actives 2.8% (n = 360,000) | Potency, µM, actives largely listed as inhibitors | Plk1 PBD binding of FITC phosphopeptide, fluorescence polarization | P53350; note: series mostly up to about 57 µM; nearly all actives have a fitted effect of over 65% in size
# Sfp PPTase inh: blocks B. subtilis Sfp PPTase activity; Q9F4F7; Biochemical Sfp PPTase activity, qHTS; Potency, µM, actives largely listed as inhibitors; actives 3.5% (n = 310,000); AID 1490;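 note: the enzyme is Sfp with the accession as filed and its product quenches rhodamine fluorescence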
#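 Compounds were incubated with enzyme (final 15 nM) for 15 min at room temperature before substrate addition started the reaction. Fluorescence at 525 nm excitation, 598 nm emission was recorded immediately and after 30 minutes.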
# TrxR1 substrate: rat thioredoxin reductase 1 substrate activity | Potency, µM (doses to about 114 µM) | O89049 | actives 0.01% (n = 390,000) | AID 588456 | purified TrxR1 substrate turnover, NADPH consumption readout; note: nearly all actives have a fitted effect of over 50% in size
#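 Rat TrxR1, dispensed at 90 nM, was prereduced with 400 uM NADPH (final) for 5 min at ~22 deg C, then incubated with compound 15 min before 400 uM selenite. A first-read NADPH fluorescence drop versus no-compound background flagged substrates.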
# rTrxR1 inhibitor: blocks rat thioredoxin reductase 1; recombinant rTrxR1, NADPH fluorescence consumption, selenite substrate; Potency, µM (doses to about 114 µM), actives largely listed as inhibitors; actives 1% (n = 390,000); note: nearly all actives have a fitted effect of over 65% in size
#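 Rat TrxR1 (90 nM in the dispensed reagent) was pre-reduced with 400 uM NADPH for 5 min at room temperature, then incubated with compound for 15 min. After 400 uM selenite was added, NADPH fluorescence (Ex 340/Em 450 nm) was followed for 8 min.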
# VDR inhibitor: inhibitors of human vitamin D receptor. AID 504847. Potency, µM, hits mostly inhibitors. actives 0.93% (n = 400,000). VDR-SRC2-3 peptide fluorescence polarization, 2 h. P11473
#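 Fluorescence polarization assay measuring small-molecule disruption of VDR binding to the coregulator peptide SRC2-3. Compounds were pin-transferred (23 nl) into the reagent mix and incubated 2 h at room temperature before reading.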
# mIDH1 inhibitor: blocks human mutant IDH1 R132H enzyme | IDH1-R132H enzyme, NADPH consumption, diaphorase/resazurin fluorescence | Potency, µM (series often up to 76.6 µM), actives largely listed as inhibitors | actives 0.093% (n = 390,000) | O75874; note: nearly all actives have a fitted effect of over 65% in size
# Target sequence (O75874 whole entry R132H, stated change not applied): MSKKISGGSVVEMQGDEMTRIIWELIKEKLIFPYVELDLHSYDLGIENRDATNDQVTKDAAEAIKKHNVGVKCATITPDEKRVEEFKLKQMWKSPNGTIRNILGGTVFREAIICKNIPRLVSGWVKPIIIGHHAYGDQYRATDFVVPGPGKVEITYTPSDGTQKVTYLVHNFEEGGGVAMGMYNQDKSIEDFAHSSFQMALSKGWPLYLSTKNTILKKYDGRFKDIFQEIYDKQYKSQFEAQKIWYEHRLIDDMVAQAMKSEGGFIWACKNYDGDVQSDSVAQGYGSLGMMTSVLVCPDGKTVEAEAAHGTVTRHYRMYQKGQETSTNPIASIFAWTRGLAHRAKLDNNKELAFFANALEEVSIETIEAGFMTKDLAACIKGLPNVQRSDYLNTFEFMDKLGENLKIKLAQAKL
#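 IDH1-R132H (0.5 ug/mL) preincubated 30 min with compound, then NADPH (0.016 mM) and alpha-KG (2 mM) added; 80 min at RT, pH 7.5. Remaining NADPH coupled via diaphorase/resazurin to fluorescence (540/590 nm); concentration-response curves normalized to no-enzyme control.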
# A number is an active result; i = inactive; ? = inconclusive; nt = no result shown; ! = not confirmed by another sample; [ ] = another dose, or the depositor's remark. Most compounds without a hit are left out; they make up all but 5.2% or so of the library. Calls come from the whole dose curve; as a rule, active = well fitted curve in the direction sought with a large enough effect; inconclusive = small, poorly fitted or top-dose-only effect, or another doubt; inactive = no such curve, though single readings can be large; an effect the other way counts as inactive or inconclusive.
SMILES,PLK1 PBD inh,Sfp PPTase inh,TrxR1 substrate,rTrxR1 inhibitor,VDR inhibitor,mIDH1 inhibitor
COc1ccc(C(O)c2nc(-c3cc(F)cc(Cl)c3)cs2)cc1 (stereo not drawn),i,nt,nt,nt,nt,nt
COc1ccc(OC)c(-c2nc3ccccc3nc2-c2ccccc2)c1,i,i,i,i,i,i
Cc1cc(C)c2c(n1)NCCC2,nt,nt,i,i,nt,nt
CC1CCCN(S(=O)(=O)c2cc3c4c(c2)CCN4C(=O)CC3)C1 (stereo not drawn),i,nt,i,i,i,i
COc1ccc(NC(=O)C(c2ccccc2)n2c(=O)c(-c3cc4ccccc4[nH]3)nc3ccccc32)cc1 (stereo not drawn),i,nt,nt,nt,nt,nt
Cn1c(CNc2cccc(C(F)(F)F)c2)n[nH]c1=S,27µM,i,i,i,i,i
Nc1cc(Nc2ccc(Br)cc2)nc(N)n1,i,?,i,i,45µM,i
COc1ccc(-c2cc(C(F)(F)F)n3ncc(C(=O)NCc4ccco4)c3n2)cc1,i,56µM,i,i,i,i
COc1cccc2sc(N(C)c3ccccc3)nc12,i,70.8µM,i,i,i,i
CC(C)N(c1ccc(C=O)cc1)C(C)C,nt,nt,i,i,nt,nt
Cn1c(N)c(C(=O)CSc2nc3ccccc3[nH]2)c(=O)n(C)c1=O,i,i,i,i,i,i
CCOC(=O)c1scc(-c2ccccc2)c1S(=O)(=O)Nc1ccc(N(C)C)cc1,nt,nt,i,i,20µM,i
Cc1ccc([S+](=O)([O-])N(c2ccccc2)[S+](=O)([O-])C(F)(F)F)cc1,nt,i,nt,nt,i,nt
COc1cc(C(=O)Nc2ccccc2SCc2cc(=O)n3nc(C)sc3n2)cc(OC)c1OC,27µM,i,i,i,?,i
Cc1nc(C(=O)NCC(=O)c2ccccc2)c(C(F)(F)F)o1,i,i,i,i,i,i
CSc1ccccc1NC(=O)CN1CCCCC1C (stereo not drawn),21.2µM,i,i,i,i,i
CC(=O)Nc1ccc(S(=O)(=O)Nc2ccc3c(c2)CCC3)cc1,i,i,i,i,i,i
Cc1ccc(C(=O)NCCCc2ccccc2)c(C)c1,24µM,i,i,i,i,i
COc1ccc(NC2C=CS(=O)(=O)C2)cc1 (stereo not drawn),i,i,i,16µM,i,i
COc1ccc(N2C(=O)[C@@H]3[C@H](C2=O)[C@H]2C=CC=NN2[C@@H]3C(=O)Nc2ccc(Cl)cc2)cc1,i,35µM,i,i,?,i
C=CCNC(=O)/C(C#N)=C/c1ccc(OS(=O)(=O)c2ccc(C)cc2)c(OC)c1,?,i,i,i,28.2µM,?
O=C(Cc1ccc(NC(=O)N2CCCCc3ccccc32)cc1)NCc1ccccc1,nt,nt,i,i,i,i
O=C(CSc1nc(-c2ccc(F)cc2)cc(C(F)(F)F)n1)NCc1ccccc1,nt,nt,i,i,i,i
CC(Oc1ccccc1)C(=O)N=C1SC2CS(=O)(=O)CC2N1c1cccc(F)c1 (stereo not drawn),i,i,i,i,i,i
O=C(O)c1cc(O)c2c(c1)C(=O)c1cc(O)cc(O)c1C2=O,?,10µM!,i,i,i,i
SMILES,PLK1 PBD inh,Sfp PPTase inh,TrxR1 substrate,rTrxR1 inhibitor,VDR inhibitor,mIDH1 inhibitor
CCCCCNS(=O)(=O)c1ccc(N2CCCCS2(=O)=O)cc1,nt,nt,i,i,i,i
O=C(Nc1ccc2oc(=O)ccc2c1)c1ccc(-c2ccccc2[N+](=O)[O-])o1,i,i,i,i,i,i
COc1ccc(C[C@@H](NS(=O)(=O)c2ccc(C(=O)O)cc2)C(=O)O)cc1,nt,i,nt,nt,nt,nt
Cc1cccc(CS(=O)(=O)c2cn(CC(=O)N3CCOCC3)c3ccccc23)c1,i,50µM,i,i,i,i
O=C(COC(=O)c1cc(-c2cccs2)nc2ccccc12)NCc1ccco1,?,22.4µM,i,?,i,i
Cc1cc2ccccc2c(=O)n1CC(=O)NCC(=O)N1CCN(c2ccccc2)CC1,i,50.1µM,i,i,i,i
CCC(Cn1nnc2ccccc2c1=O)NC(=O)Nc1ccc(C)cc1C (stereo not drawn),nt,nt,i,i,i,i
O=C(NCc1ccccc1)C(=O)Nc1nc(C23CC4CC(CC(C4)C2)C3)cs1,i,i,i,i,i,i
CC1(C)N([O-])C2=C(c3ccccc3C2=O)[N+](=O)C1(C)C,11µM,i,i,i,?,i
COc1cccc(NC(=S)N(Cc2ccc(Cl)cc2)Cc2ccc(C(=O)O)cc2)c1,?,i,i,i,i,i
COc1ccc(C2CC(c3ccccc3)=NN2c2ccc(Cl)c(C(=O)O)c2)cc1 (stereo not drawn),?,56µM,i,i,i,i
O=C(Nc1c(-c2ccc3c(c2)OCO3)[nH][nH]c1=O)c1ccc2c(c1)OCO2,i,nt,nt,nt,nt,nt
CCOc1ccc(C(O)(c2ccccc2)C(CN2CCCC2)c2ccccc2)cc1 (stereo not drawn),6µM,i,i,i,?,i
CSc1cc(-c2ccccc2)n(Cc2ccc(Cl)cc2Cl)c(=O)c1C#N,3.36µM,i,i,i,i,i
CC1(C)Cc2c(sc3ncnc(NN)c23)CO1,i,39.8µM,i,i,i,i
C=CCSC1=C(C#N)C(c2ccccc2OCC)CC(=O)N1 (stereo not drawn),i,71µM,i,i,i,i
C#CCN(C[C@@H]1[C@@H](OC(=O)NCc2ccco2)[C@@H](OC(=O)NCc2ccco2)CN(C(=O)OC(C)C)N1C(=O)OC(C)C)S(=O)(=O)c1ccc(C)cc1,?,nt,nt,nt,nt,i
Cc1cc(=O)[nH]c(SCC(=O)Nc2nnc(SCc3ccccc3)s2)n1,24µM,i,i,i,i,i
COC(=O)Cc1csc(NC(=O)CSc2nnc3ccccn23)n1,17µM,i,i,i,?,i
COC(=O)c1cc(S(=O)(=O)NCCCN2CCCC2=O)cn1C,i,i,i,i,i,i
CN(C)c1ccncc1C(=O)Nc1ccc(F)cc1F,i,i,i,i,i,i
CC(C)CC(=O)n1nc(-c2ccco2)nc1NCc1ccc(Cl)cc1,nt,nt,i,i,i,i
Cc1cc(N/N=C/c2ccc(O)cc2O)nc(-c2ccccc2O)n1,i,i,i,i,i,40µM
O=C(Nc1cccc(Cl)c1)c1csc([C@H]2C[C@H](O)[C@@H](CO)O2)n1,i,nt,nt,nt,nt,nt

# Source: PubChem
